A selection: hits, their analogues and other compounds. The true share with any hit is near 11%.
hNpr1 antagonist – Natriuretic polypeptide receptor (hNpr1) antagonism - Primary qHTS. HEK293 hNpr1 GloSensor cGMP, ANP-stimulated luminescence. Potency, µM (highest dose often 46.3 µM), inactives show top-dose activity change, negative = inhibition, actives largely listed as inhibitors. 1.6% of 76,000 active. AID 1347048, 2019; calls by dose curve; also: nearly all actives have a fitted effect of over 60% in size
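Compound pre-incubated 30 min at room temperature on GloSensor-loaded HEK293 cells stably carrying hNpr1 and the pGS-40F cGMP biosensor. Stimulation uses hNppA at 0.1 nM final; luminescence is taken at baseline and 20 min post-agonist.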
Luciferase inh – Firefly luciferase inhibition profiling of diverse chemical library using quantitative high-throughput screening; purified P. pyralis luciferase, luminescence, biochemical; Luciferin 4-monooxygenase (Photinus pyralis), P08659; AID 1347043, 2019; Potency, µM (titrated, usually from 115 µM), most hits filed as inhibitors; 2.5% of 76,000 active; also: nearly all actives have a fitted effect of over 65% in size
Target sequence (P08659 whole entry, looked up): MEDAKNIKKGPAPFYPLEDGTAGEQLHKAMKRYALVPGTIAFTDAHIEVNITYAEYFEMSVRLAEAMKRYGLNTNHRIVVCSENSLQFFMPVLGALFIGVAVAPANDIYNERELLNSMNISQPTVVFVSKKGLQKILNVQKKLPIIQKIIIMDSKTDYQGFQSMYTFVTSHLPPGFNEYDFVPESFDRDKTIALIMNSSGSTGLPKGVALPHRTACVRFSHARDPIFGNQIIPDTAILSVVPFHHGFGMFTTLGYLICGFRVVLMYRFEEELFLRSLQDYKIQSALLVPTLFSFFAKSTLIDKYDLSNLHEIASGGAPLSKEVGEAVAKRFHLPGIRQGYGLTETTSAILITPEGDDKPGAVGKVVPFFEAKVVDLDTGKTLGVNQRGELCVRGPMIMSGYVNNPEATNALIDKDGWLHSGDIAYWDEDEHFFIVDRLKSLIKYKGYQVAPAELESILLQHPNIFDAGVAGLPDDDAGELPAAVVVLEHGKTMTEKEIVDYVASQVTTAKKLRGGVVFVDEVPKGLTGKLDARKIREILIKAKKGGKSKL
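Biochemical qHTS: compound (6-point titration) added to 10uM D-luciferin plus 10uM ATP in Tris acetate pH 7.5 buffer with Mg, Tween-20 and BSA, then purified enzyme at 10nM; light output imaged.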
NIH3T3 tox – Cytotoxic Profiling in NIH 3T3 Cell Line of Diverse Libraries Using Quantitative High-Throughput Screening. 4.3% of 94,000 active. AID 1345082, 2018. NIH 3T3 viability, CellTiter-Glo ATP luminescence, 48-72 h. Potency, µM (series often up to 96.7 µM), for the others: at the highest dose activity change, negative = cytotoxicity, most hits filed as inhibitors; also: nearly all actives have a fitted effect of over 55% in size
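First NIH 3T3 cells are plated at 400 cells/well; next compound is pinned in; then plates incubate 48 or 72 hr at 37 °C; finally CellTiter-Glo is added and luminescence read after 10 min.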
HEK293 tox – Cytotoxic Profiling in HEK 293 Cell Line of Diverse Libraries Using Quantitative High-Throughput Screening; AID 1345083, 2018; HEK 293 viability, ATP luminescence (CellTiter-Glo), 48-72 h; Potency, µM (doses to about 115 µM), for the others: top-dose activity change, negative = cytotoxicity, usual class: inhibitors; 6.6% of 94,000 active; also: nearly all actives have a fitted effect of over 60% in size
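qHTS cytotoxicity; HEK 293, 250 cells/well; compound pinned; 48 or 72 hr, 37 degree Celsius, 5% CO2, 95% humidity; CellTiter-Glo, 10 min RT; luminescence (ATP).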
Active calls of the source: *; i = inactive; ? = inconclusive; . = no result shown; ! = not active in a repeat; [ ] = another dose, or the depositor's remark. Unless noted, calls follow the shape of the dose curve; as a rule, active = well fitted curve in the direction sought with a large enough effect; inconclusive = small, poorly fitted or top-dose-only effect, or another doubt; inactive = no such curve, though single readings can be large; an effect the other way counts as inactive or inconclusive. % is scaled to controls: 0 for no effect and ±100 for the full control effect; potency is read from the fitted curve at half-maximal effect.

SMILES | hNpr1 antagonist | Luciferase inh | NIH3T3 tox | HEK293 tox
CC(=O)NC1CCCc2c1[nH]c1ccc(Cl)cc21 (stereo not given) | -1% | i | ? | ?
COc1ccc(C)cc1NC(=O)Cn1c(-c2ccc(F)cc2)nc(C)c(CCO)c1=O | 4% | i | -13% | 79µM*
Cc1ccc(NC(=O)Cn2nc3n(c2=O)CCCC3)c(C)c1 | 4% | i | -2% | 2%
O=C(NCCn1cccc1-c1nc(-c2ccc3c(c2)OCO3)no1)c1ccc(Cl)s1 | -17% | ? | ? | ?
CC1(c2ccccc2)N(Cc2ccccc2)C(=O)OC12CCN(c1cccnc1)CC2 (stereo not given) | -2%[70.6 µM] | i | 89µM* | 71µM*
C[S+](=O)([O-])Nc1cccc(Nc2cnc3ccc(-c4ccc(F)cc4)nn23)c1 | -21%[70.6 µM] | ? | ? | 79µM*
Cc1nnc2ccc(N3CCCC(NC(=O)c4cccc(Cl)c4)C3)nn12 (stereo not given) | . | . | ? | 79µM*
COc1cccc(NC(=O)c2ccc3c(c2)N(C)C2CCCCN2C3=O)c1 (stereo not given) | 0% | ? | ? | ?
O=C(C1CCCN1[S+](=O)([O-])c1cccs1)N1CCC(c2nc3ccncc3[nH]2)C1 (stereo not given) | . | . | -4% | i
Cn1cccc1CN1CCC2(C1)C(=NC1CCCCC1)NC(=O)N2c1cccnc1 (stereo not given) | . | . | ? | i
CC1(c2ccccc2)N(Cc2ccccc2)C(=O)OC12CCN(Cc1cccnc1)CC2 (stereo not given) | -12%[70.6 µM] | i | 100µM* | ?
CC(=O)Nc1ccc(C(=O)N2CCN(c3ccc(C=O)cc3)C(=O)C2)cc1 | . | . | 2% | i
Cc1noc(C)c1[S+](=O)([O-])N1CCN(C(=O)c2nc3cccnc3n(C3CC3)c2=O)CC1 | . | . | -5% | i
Cc1noc(-c2nc(-c3cccc(Cl)c3)no2)n1 | -4% | ? | 1% | ?
O=C(NC[C@H]1COCc2nc3cc(F)ccc3n21)c1ccc(Cl)cc1 | -10%[70.6 µM] | i | ? | 71µM*
CC(=O)N1CC2(CCN(C(=O)CCC(=O)O)C2)Cc2ccccc21 (stereo not given) | . | . | 5% | 0%
O=C(Nc1ccccc1)c1ccc(Cn2ccn3nc4c(c3c2=O)CCCC4)cc1 | -2% | i | ? | 16µM*
O=C(NC[C@H]1O[C@H](Cc2cc(-c3ccc(F)cc3)on2)CC[C@@H]1O)c1ccc(F)cc1 | 16µM* | 40µM* | ? | ?
Cc1ccccc1Cn1cc(-c2ccncc2)cc1C(=O)N1CCCC(C)C1 (stereo not given) | -8% | i | ? | 45µM*
CC1(C)[C@H](Cc2cc(CC3CCCCC3)on2)C[C@@H]1NS(C)(=O)=O | 1%[70.6 µM] | i | ? | 71µM*
COC1C(=O)N(c2cccc(F)c2)C12CCN(C(=O)Nc1ccccc1)CC2 (stereo not given) | 1% | i | ? | -27%
CN(C)c1cccc(NCc2nc3c(n2Cc2ccccc2)C(=O)N(CCOc2ccccc2)CCN3)c1 | -6% | i | ? | ?
CC1(c2cccnc2)N(CCOc2ccccc2)C(=O)OC12CCN(C(=O)CN1CCOCC1)CC2 (stereo not given) | 5% | i | ? | -2%
COc1cccc(CC(=O)N2CCC3(CC2)OC(=O)N(Cc2ncccn2)C3(C)c2ccccc2)c1 (stereo not given) | 0% | i | ? | i
O=C(O)CCn1ncc2cc(OCC3CCN(C(=O)C4CCCC4)CC3)ccc21 | 1%[70.6 µM] | ? | ? | 3%[172 µM]
SMILES | hNpr1 antagonist | Luciferase inh | NIH3T3 tox | HEK293 tox
COc1ccc(C(=O)NC2CCN(c3cc(-c4ccc(F)cc4)[nH]n3)CC2)cc1 | -4% | i | -1% | ?
NC(=O)[C@@H]1CCCN1CC[C@H]1CN(C(=O)C2CCCC2)CC[C@H]1CC(=O)O | 1%[70.6 µM] | i | i | 3%[172 µM]
Cc1ccc(CNC(=O)CN2C(=O)NC3(CCCCC3)C2=O)cc1 | -5% | i | -13% | 2%
Cc1nc2cccnc2n1CC1CCCN(S(=O)(=O)c2cccc(F)c2)C1 (stereo not given) | -18% | i | ? | 35µM*
COc1ccc(C(=O)N2CCC3(CC2)CC(C(C)C)=NO3)cc1 | -7%[70.6 µM] | i | 100µM* | -19%[172 µM]
COc1ccc(OCC2(C)COc3ccc(C(=O)NCc4ccc(F)cc4)cc3N2)cc1 (stereo not given) | -30%[70.6 µM] | i | 28µM* | 28µM*
CN(C)c1cccc(C(=O)NC2CCN(c3cc(-c4cccs4)[nH]n3)C2)c1 (stereo not given) | -21% | 32µM* | ? | ?
COCC(=O)NC[C@@H]1C=C(C)[C@H](Cc2nc3ccc(F)cc3[nH]2)C[C@H]1C(C)C | -15%[70.6 µM] | i | 50µM* | ?
CCC(=O)N1CCc2ccc(OCc3nc(C(=O)NCCOC)co3)cc2C1c1ccc(C)cc1 (stereo not given) | 0% | i | -28% | 28µM*
O=C(NC1CCN(c2nccc(Nc3ccccc3Cl)n2)CC1)C1CC1 | . | . | 28µM* | ?
CC1CCN(C(=O)C[C@@H]2c3nc(NC(=O)c4c(F)cccc4F)sc3C[C@@H]3[C@](C)(CO)[C@H](O)CC[C@]32C)CC1 | -21% | i | ? | ?
C#CCNC(=O)c1nc2cccnc2n(Cc2ccc(OC)cc2)c1=O | . | . | -19% | -17%
O=C1COc2ccc(-c3ccsc3)nc2CN1Cc1ccccc1F | 1%[70.6 µM] | i | ? | 100µM*
Cn1ccc(Nc2nccc3c(=O)cc(-c4cccnc4)oc23)n1 | -2%[70.6 µM] | i | 40µM* | -6%[172 µM]
COCCN1CCN(C[C@@H]2C=C(C)[C@H](Cc3nnc(C)o3)C[C@H]2C(C)C)CC1 | -3%[70.6 µM] | i | ? | 89µM*
Cc1noc(C)c1S(=O)(=O)N1CCC2(CC1)N(c1ccccc1)C(=O)CS2=O (stereo not given) | . | . | i | i
COc1ccc(-c2nnc(C[C@@H]3C[C@@H](C(C)C)[C@H](CN4CCN(c5ncccn5)CC4)C=C3C)o2)cc1 | -27% | i | ? | 40µM*
CCOC(=O)c1ccccc1NC(=O)CN1C(=O)NC(c2ccc(C)cc2)C2=C1COC2=O (stereo not given) | -11% | i | ? | 32µM*
Cn1ncc2c(C(=O)NCCc3ccccc3F)cc(-c3ccc(F)cc3)nc21 | . | . | ? | 32µM*
CN(C(=O)c1ccc(C(F)(F)F)cc1)C1CCCc2ccccc21 (stereo not given) | -2%[70.6 µM] | ? | 50µM* | ?
CNC(=O)c1cc(C2CC2)nc2onc(C3CCN(C(C)=O)CC3)c12 | . | . | 2%[138 µM] | i
O=C1N(CCc2ccccc2)c2ccccc2C12CCN(Cc1ccncc1)C2 (stereo not given) | ? | i | 35µM*! | 35µM*
